Measured values from PubChem BioAssay (NCI).
This is part of a sample that, as a whole, favours compounds with a hit. Of some 79,000 tested, about 15% had one in any assay. Cut-off read from the data, not from the text of the source: active = growth inhibition above about 70%; inactive = the rest.

How the values were obtained:
[1] = NCI Yeast Anticancer Drug Screen. Data for the rad50 strain (AID 155);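 note: 0% = growth of vehicle-only cultures of the same strain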; settings: S. cerevisiae rad50 strain growth inhibition; at 50.0 µM; hits give high values
Summary of the method: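 Cells are treated with compound, grown, and their growth is then scored against vehicle-only cultures of the same repair-deficient yeast strain.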

[2] = NCI Yeast Anticancer Drug Screen. Data for the mec2-1 strain (AID 157); settings: S. cerevisiae mec2-1 strain, at 50.0 µM, hits give high values
Summary of the method: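 Growth inhibition is read against vehicle-treated controls after compound exposure of the mec2-1 yeast strain, which is defective in DNA damage repair or cell cycle control.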

[3] = NCI Yeast Anticancer Drug Screen. Data for the sgs1 mgt1 strain (AID 161);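 note: 0% = growth of cultures given vehicle only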; settings: S. cerevisiae sgs1 mgt1 strain, at 50.0 µM, hits give high values
Summary of the method: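 This yeast growth screen uses a strain with defined DNA-repair lesions; compound-treated growth is compared with vehicle-treated growth.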

[4] = NCI Yeast Anticancer Drug Screen. Data for the cln2 rad14 strain (AID 165);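 note: 0% = growth equal to vehicle treated cultures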; settings: S. cerevisiae cln2 rad14 strain, at 50.0 µM, hits give high values
Summary of the method: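 Growth inhibition, relative to vehicle-treated controls, is the read-out. The test organism is a yeast strain with defined genetic alterations, cln2 rad14.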

[5] = NCI Yeast Anticancer Drug Screen. Data for the bub3 strain (AID 167); settings: S. cerevisiae bub3 mutant strain, at 50.0 µM, hits give high values
Summary of the method: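 Part of a panel of yeast mutants defective in DNA damage repair or cell cycle regulation. Each strain is grown with compound, and inhibition is calculated relative to solvent-treated cultures.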

[6] = NCI Yeast Anticancer Drug Screen. Data for the mlh1 rad18 strain (AID 175); settings: S. cerevisiae mlh1 rad18 strain growth inhibition; at 50.0 µM; hits give high values
Summary of the method: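 Cells of a genetically altered yeast strain, deficient in DNA damage repair, were treated with compound. Their growth was then compared with that of vehicle-treated cultures to give inhibition.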

Measured: growth inhibition

CN(C)c1nc(=Nc2ccc3c(c2)OCO3)ss1
inactive: [1] 30.5% | [2] 24.4% | [3] 54% | [4] 34.1% | [5] 16.9% | [6] 50.2%

ClC1(Cl)CC1c1ccccc1 (stereo not drawn)
inactive: [1] 0.1% | [2] 11.9% | [3] 6.8% | [4] -9.7% | [5] 1.45% | [6] 14.7%

CC(=O)/C=C\c1cc(C)ccc1O
inactive: [1] 27.3% | [2] 22.1% | [3] 9.3% | [4] -35.7% | [5] 8.25% | [6] 12.6%
